Compound activity: PubChem, University of Kansas High Throughput Screening Laboratory
Pf apPOL inh = Pf-apPOL DNA polymerase inhibition; inhibition, % at 10 µM; AID 1794808; hit rate 0.25% among 210,000; Recombinant Pf-apPOL, molecular beacon fluorescence, 1.5 h
mHTT-CaM PPI inh = mHTT-calmodulin interaction abrogation; P42858; AlphaScreen His-mHTT/GST-CaM binding, luminescence; inhibition, % at 15 µM; hit rate 3.6% among 190,000; AID 1671202
Of the large screens only hits and unclear results are named; the others gave an inactive call. The entries come from a sample that favours hits as a whole. Cut-off read from the data, not from the text of the source: active = inhibition above about 50%; inactive = the rest.

COc1ccc(OCCNc2ccc(C(F)(F)F)cc2[N+](=O)[O-])cc1	none
O=C1N(Cc2ccccc2F)c2ccccc2C12OCCCO2	none
Cc1cccc(NC(=O)C2CCN(S(=O)(=O)c3c(C)n[nH]c3C)CC2)c1C	none
O=C(NCc1ccc(F)cc1Cl)C1CCN(c2ccncc2)CC1	none
CCOC(=O)N1CCc2nc(NC(=O)c3sc4ccccc4c3Cl)sc2C1	mHTT-CaM PPI inh 53
COc1ccc(-c2[nH]nc3c2C2(C(C#N)=C(N)O3)c3ccccc3-c3ccccc32)cc1	mHTT-CaM PPI inh 79
Cc1oc2ccn(Cc3ccccc3F)c(=O)c2c1C(=O)N1CCCC(C)C1 (stereo unspecified)	none
Cc1ccc(C)c(COc2ccc(C)nc2NC(=S)NCc2ccccc2)c1	none (no result: mHTT-CaM PPI inh)
COc1ccc(N=C/C=C/c2ccccc2Cl)cc1Cl	mHTT-CaM PPI inh 55
Cc1cccc(C(=O)Nc2c3c(nn2-c2ccc([N+](=O)[O-])cc2)CSC3)c1	none
CC(=O)Nc1ccc(-c2noc(C3CCN(C(=O)C4CCCO4)CC3)n2)cc1 (stereo unspecified)	none
CC(=O)c1ccc(NC(=O)CN(C)S(=O)(=O)c2ccc3[nH]c4c(c3c2)CCCC4)cc1	none
COc1ccc(C(=O)Nc2ccc(N3CCCC3)cc2)cc1	mHTT-CaM PPI inh 99
COc1ccc(NC(=O)c2cnn3c2NC(c2ccc(C)cc2)CC3C(F)(F)F)c(OC)c1 (stereo unspecified)	none
O=C1/C(=C/c2ccco2)CC2CC1C/C(=C\c1ccco1)C2=O	none
CCC(=O)N1c2ccccc2NC2=C(C(=O)CC(C)(C)C2)C1CC1CC=C(C)C1(C)C (stereo unspecified)	mHTT-CaM PPI inh 59
CN(CC(=O)Nc1ccc(Cl)cc1)S(=O)(=O)c1ccc2[nH]c3c(c2c1)CCCC3	mHTT-CaM PPI inh 66
Nc1cc(Cl)c(Oc2cccc(Cl)c2Cl)cc1[N+](=O)[O-]	mHTT-CaM PPI inh 97
CC(N)=Nc1sc2c(c1C#N)CCCC2	none
CCOC(=O)N1CCC2(CC1)N=C(c1ccccc1O)CC(c1cc(Cl)ccc1O)N2 (stereo unspecified)	none
Cc1[nH]c(=O)[nH]c(=O)c1CC(=O)Nc1nc2c(s1)CCCC2	none
Cn1c2ccc([N+](=O)[O-])cc2c2nc3ccccc3nc21	none
Cc1ccnc(Nc2ccc(N3CCN(C(=O)c4cnccn4)CC3)nn2)c1	mHTT-CaM PPI inh 90
CCn1cnc2cc(NCc3ccc(N(C)C)cc3)ccc21	none
COc1ccccc1Nc1nc(-c2c(C)nc3ccccn23)cs1	mHTT-CaM PPI inh 62
COc1cccc(C2=NC(C)(C(C)C)NC(c3ccccc3O)C2)c1 (stereo unspecified)	mHTT-CaM PPI inh 70
COc1cccc(CNC(=O)C2CCCN(c3ccc(-c4nc(C)no4)cn3)C2)c1OC (stereo unspecified)	none
COc1cc(CNc2ccc3c(c2)CCC3)c([N+](=O)[O-])cc1OC	mHTT-CaM PPI inh 71
C=CCNC(=O)c1c[nH]c2ccc(S(=O)(=O)N(C)c3ccc(Cl)cc3F)cc2c1=O	none
COc1cc2c(cc1OC)CN(Cc1ccc(Cl)c(Cl)c1)CC2	mHTT-CaM PPI inh 55
CN1CCN(c2ccc(C(=O)c3ccc(Br)cc3)cc2[N+](=O)[O-])CC1	mHTT-CaM PPI inh 57
Cc1cc(C(=O)N2CCC(Cc3nc4cccnc4n3CC(C)C)C2)nn1C (stereo unspecified)	none
O=C(Cc1noc2ccccc12)NCCOc1ccc(-c2ccncc2)nn1	none
Cc1ccc(C(NC(=O)C(C)C)c2cc(Cl)c3cccnc3c2O)cc1 (stereo unspecified)	none
CCCCCCN1C[C@@H](n2cc(-c3ccc(F)cc3)nn2)[C@H](O)C[C@@H]1c1ccc(OC)cc1	none
CC(C)c1ccccc1NC(=O)Cc1csc(Nc2ncccn2)n1	none
O=C(NCc1ccc(Cl)cc1)c1ccc(Cn2nnc3ccccc3c2=O)cc1	none
CN(Cc1ccccc1)C(=O)c1cc2cn(C3CC3)cc2s1	mHTT-CaM PPI inh 95
CCC1=NN(C(=O)c2ccc([N+](=O)[O-])cc2)C(O)(c2ccccc2)C1 (stereo unspecified)	none
CC(C)(C)NC(=O)CSc1nnc(C(Cc2ccccc2)NC(=O)OC(C)(C)C)o1 (stereo unspecified)	none (no result: mHTT-CaM PPI inh)
CC(C)c1ccccc1OCc1nc(C(=O)N2CCOCC2)cs1	none
